From PubChem BioAssay AID1494156 (National Center for Advancing Translational Sciences (NCATS), 2020) come the findings set out here.

Results filed as inconclusive are left out. A number with no mark means an inactive call. Activity calls are given as the source filed them. Calls follow the shape of the full dose curve.

This assay is described as follows: VSV-G qHTS counterscreen for inhibitors of MERS-S pseudo-typed particle cell entry. Background: In qHTS, concentration-response curves come from the screen itself.

With `CCN(CC)Cc1cc(Nc2ccnc3cc(Cl)ccc23)ccc1O`, the Potency is 24.1 µM (active).
As to `CC[C@@H]([C@H](C)O)n1ncn(-c2ccc(N3CCN(c4ccc(OC[C@@H]5CO[C@@](Cn6cncn6)(c6ccc(F)cc6F)C5)cc4)CC3)cc2)c1=O`, the Potency is 6.81 µM (active).
Same read-out and setting: with `CCCCN=C(N)N=C(N)N` the entry was “inactive”; with `O=C(O)c1cc(O)c2c(c1)[C@H]([C@H]1c3cc(C(=O)O)cc(O)c3C(=O)c3c(O[C@@H]4O[C@H](CO)[C@@H](O)[C@H](O)[C@H]4O)cccc31)c1cccc(O[C@@H]3O[C@H](CO)[C@@H](O)[C@H](O)[C@H]3O)c1C2=O`, 7.44 µM (active).
Consider `COc1cc(NS(C)(=O)=O)ccc1Nc1c2ccccc2nc2ccccc12`, for which the Potency was 0.764 µM (active).
On the same count and under the same terms, with `CC(C)C[C@H](NC(=O)[C@H](CCc1ccccc1)NC(=O)CN1CCOCC1)C(=O)N[C@@H](Cc1ccccc1)C(=O)N[C@@H](CC(C)C)C(=O)[C@@]1(C)CO1` the figure was 0.192 µM (active).
On the same count and under the same terms, to `COC(=O)C1=C(C)NC(C)=C(C(=O)OCC(C)C)C1c1ccccc1[N+](=O)[O-]` (configuration not stated) belongs 17.1 µM (active); to `Cc1cc(-n2c(=O)[nH]c(=O)n(C)c2=O)ccc1Oc1ccc(S(=O)(=O)C(F)(F)F)cc1`, 9.61 µM (active).
Regarding `CCOc1cc2ncc(C#N)c(Nc3ccc(OCc4ccccn4)c(Cl)c3)c2cc1NC(=O)/C=C/CN(C)C`, the activity, negative = inhibition was -3.61% [at 11.2 µM].
As to `CCn1cc(C(=O)O)c(=O)c2cc(F)c(N3CCNC(C)C3)c(F)c21` (configuration not stated), the Potency result is “inactive”.
As to `COc1ccc(Cc2nccc3cc(OC)c(OC)cc23)cc1OC`, the Potency is 3.04 µM (active).
Consider `CO[C@@]12[C@H](COC(N)=O)C3=C(C(=O)C(C)=C(N)C3=O)N1C[C@@H]1N[C@@H]12`, for which the Potency is 0.857 µM (active).
Still for that read-out and setting: to `COc1cc2nccc(Oc3ccc(NC(=O)C4(C(=O)Nc5ccc(F)cc5)CC4)cc3)c2cc1OC` belongs 15.2 µM (active); to `CC(C)C(=O)Oc1ccc(CO)cc1[C@H](CCN(C(C)C)C(C)C)c1ccccc1`, 21.5 µM (active); to `CCCN1C[C@H](C)[C@@H](O)[C@](C)(O)[C@@H](CC)OC(=O)[C@H](C)[C@@H](O[C@H]2C[C@@](C)(OC)[C@@H](O)[C@H](C)O2)C(C)[C@@H](O[C@@H]2O[C@H](C)C[C@H](N(C)C)[C@H]2O)[C@](C)(O)C[C@H]1C` (some centres not stated), “inactive”.
As to `Nc1ccn([C@@H]2O[C@H](CO)[C@@H](O)C2(F)F)c(=O)n1`, the Potency is 0.136 µM (active).
With `COc1cccc2c1C(=O)c1c(O)c3c(c(O)c1C2=O)C[C@@](O)(C(=O)CO)C[C@@H]3O[C@H]1C[C@H](N)[C@H](OC2CCCCO2)[C@H](C)O1` (some centres not stated), the Potency entry is “inactive”.
Consider `CC(C)OC(=O)OCOP(=O)(CO[C@H](C)Cn1cnc2c(N)ncnc21)OCOC(=O)OC(C)C`, for which the Potency was 0.0192 µM (active).
Consider `COC(=O)C[C@](O)(CCCC(C)(C)O)C(=O)O[C@@H]1C(OC)=C[C@]23CCCN2CCc2cc4c(cc2[C@H]13)OCO4`, for which the Potency is 0.482 µM (active).
Consider `Cc1ccc(NC(=O)c2ccc(CN3CCN(C)CC3)cc2)cc1Nc1nccc(-c2cccnc2)n1`, for which the Potency is 17.1 µM (active).
On the same count and under the same terms, with `Cc1cn([C@H]2C[C@H](N=[N+]=[N-])[C@@H](CO)O2)c(=O)[nH]c1=O` the figure was 0.304 µM (active); with `CNC(=O)c1cc(Oc2ccc(NC(=O)Nc3ccc(Cl)c(C(F)(F)F)c3)c(F)c2)ccn1`, 15.2 µM (active).
`CCCCCCOC(=O)NC(=N)c1ccc(NCc2nc3cc(C(=O)N(CCC(=O)OCC)c4ccccn4)ccc3n2C)cc1`: the Potency was 27.1 µM (active).
Take `CCCCCCCCCCCCOCCOCCOCCOCCOCCOCCOCCOCCOCCO`: the Potency was 5.41 µM (active).
In the case of `CCCCc1oc2ccccc2c1C(=O)c1cc(I)c(OCCN(CC)CC)c(I)c1`, the Potency was 24.1 µM (active).
On to `C[n+]1c2cc(N)ccc2cc2ccc(N)cc21` (tested in a mixture with another compound), for which the Potency was 1.71 µM (active).
The same measure, in the same setting: with `Cc1nnc2n1-c1sc(CCc3ccc(CC(C)C)cc3)cc1C(c1ccccc1Cl)=NC2C` (configuration not stated) the figure was 24.1 µM (active).
